dFosB act-1 – activators of mouse delta FosB homodimer | activation, % at 25 µM | 340,000 tested, 0.99% active | AID 493131 | purified delta FosB, TAMRA-CDK5 oligo fluorescence polarization; percent of positive-control signal above neutral wells | P13346;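 active = mean activation above about 17%, with every replicate also reaching it, limit read from the data, passing the limit was not always enough; inconclusive = only one of the two conditions met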
Target sequence (P13346 whole entry, looked up): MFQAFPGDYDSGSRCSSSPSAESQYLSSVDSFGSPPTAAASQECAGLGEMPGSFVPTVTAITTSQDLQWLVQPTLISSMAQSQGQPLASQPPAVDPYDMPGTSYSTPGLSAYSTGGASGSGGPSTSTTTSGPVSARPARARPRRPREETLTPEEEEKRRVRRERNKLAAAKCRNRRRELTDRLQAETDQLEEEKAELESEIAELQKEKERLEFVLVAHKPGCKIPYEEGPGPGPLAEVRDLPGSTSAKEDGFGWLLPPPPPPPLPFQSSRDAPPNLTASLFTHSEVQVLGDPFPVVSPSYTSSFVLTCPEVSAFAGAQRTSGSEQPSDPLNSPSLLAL
FGF22 binding – shifts melting point of recombinant human FGF22; Q9HCT0; recombinant FGF22 thermal shift, SYPRO orange fluorescence; percent of sucrose octasulfate shift, DMSO zero; activity (Tm shift, normalised), % at 9.99 µM; 340,000 tested, 1.5% active; AID 651658;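 active = mean Tm shift, scaled 0 neutral to 100 positive control, at about 1.3% or above, every replicate too, limit read from the data; inconclusive = no clear call, values can overlap the other calls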
SIRT5 inh – inhibitors of human sirtuin-5 desuccinylase. Q9NXA8. Purified SirT5, succinyl-peptide AMC, trypsin-coupled fluorescence. inhibition, % at 15 µM. 330,000 tested, 1.1% active. AID 652115; in the data active = inhibition above about 15%; inconclusive = no clear call, values can overlap the other calls
Target sequence (Q9NXA8 whole entry, looked up): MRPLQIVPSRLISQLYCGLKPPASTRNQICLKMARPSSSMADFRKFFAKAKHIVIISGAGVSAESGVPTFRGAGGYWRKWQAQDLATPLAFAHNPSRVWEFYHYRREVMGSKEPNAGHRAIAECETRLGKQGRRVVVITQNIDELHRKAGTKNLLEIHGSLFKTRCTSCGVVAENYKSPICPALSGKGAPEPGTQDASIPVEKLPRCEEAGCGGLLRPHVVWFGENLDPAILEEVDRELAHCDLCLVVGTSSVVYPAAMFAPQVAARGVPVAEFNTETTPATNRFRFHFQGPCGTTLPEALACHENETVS
PglD DTNB – PglD (C. jejuni) enzyme inhibition; purified PglD enzyme, DTNB colorimetric CoA detection; inhibition, % at 12.5 µM; 360,000 tested, 0.098% active; AID 602405; in the data active = inhibition above about 16%, passing the limit was not always enough; inconclusive = no clear call, values can overlap the other calls
CDK5 p35 inh – CDK5/p35 (human) kinase inhibition; AID 488839; 330,000 tested, 0.01% active; Recombinant CDK5/p35, ADP-Glo luminescence, 60 min; inhibition, % at 10 µM; Q00535+Q15078;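 active = highest replicate inhibition of at least 50% and at least 75% of replicates reaching 50%; inconclusive = only one of the two criteria met; inactive = both criteria failed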;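 also: plate controls were DMSO neutral control for no effect and GW8510 at 10 µM for full effect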
PvdQ inh – P. aeruginosa PvdQ acylase inhibition; purified PvdQ acylase, fluorescence plate reader; inhibition, % at 10 µM; 340,000 tested, 0.063% active; in the data active = inhibition above about 30%, passing the limit was not always enough; inconclusive = no clear call, values can overlap the other calls;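 also: 0% = vehicle neutral wells and 100% = reference inhibitor wells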
dFosB act-2 – activators of mouse delta FosB homodimer DNA binding; shares compounds with dFosB act-1; purified delta FosB, TAMRA-CDK5 oligo fluorescence polarization; normalised: neutral wells 0, positive control 100; activation, % at 24.9 µM; 2,400 tested, under 10 active;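 active = highest replicate activation at or above 34% and every replicate reaching that threshold; inconclusive = meets only one of the two criteria; inactive = meets neither criterion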;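 also: higher polarization means more probe DNA bound by delta FosB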
An asterisk follows results filed as active; ? = inconclusive; nt = no result given. Hits are enriched below; roughly 2.8% of the tested compounds scored in any of these assays.

SMILES	dFosB act-1	FGF22 binding	SIRT5 inh	PglD DTNB	CDK5 p35 inh	PvdQ inh	dFosB act-2
Cc1ccc2c(c1)CC(C)N2S(=O)(=O)c1nnc(NC(=O)CC(C)C)s1 (configuration not stated)	27*	0	1	-1	-1	-16	1
CC1Nc2ncnc(N3CCc4ccccc4C3)c2N(Cc2ccc(Br)cc2)C1=O (configuration not stated)	51*	0	-4	-1	0	-6	-1
O=S(=O)(c1ccc(Br)cc1)N1CCN(c2ccc3nnc(-c4ccccc4)n3n2)CC1	38*	0	-4	nt	-3	-10	0
CCS(=O)(=O)N1CC2(C1)[C@H](c1ccccc1)[C@@H](CO)N2C(=O)C1CCC1	nt	nt	1	nt	nt	nt	nt
CN(C(=O)COC(=O)/C=C/c1ccc2ccccc2n1)c1c(N)n(Cc2ccccc2)c(=O)[nH]c1=O	23*	0	0	1	0	-8	5
CN(C)NC(=O)c1ccsc1NC(=O)c1ccc(S(=O)(=O)N2CCCC2)cc1	-15	0	0	-2	1	1	nt
O=C(c1cc(-c2ccc(F)cc2)on1)N1CCOCC1	0	0	-2	-6	0	7	nt
COc1ccccc1NC(=O)NCC(=O)Nc1ccc(F)c(F)c1	1	nt	nt	-10	0	-11	nt
O=C1C2C3CC(C(Br)C3Br)C2C(=O)N1c1nccs1 (configuration not stated)	nt	0	nt	-4	nt	nt	nt
CN(C)CCCN(C(=O)c1ccc2c(c1)CCCC2)c1nc2cc3c(cc2s1)OCO3	26*	0	-5	-2	1	12	2
O=C(O)c1ccc2c(c1)C1C=CCC1C(c1cc3c(cc1Br)OCO3)N2 (configuration not stated)	-8	0	1	nt	-1	-5	nt
CCN(CC)CCN(C(=O)c1ccc2c(c1)OCCO2)c1nc2cc(C)cc(C)c2s1	30*	0	0	1	-1	-7	4
C[C@@H]1CN([C@@H](C)CO)C(=O)Cc2cc(NC(=O)Nc3ccc(C(F)(F)F)cc3)ccc2O[C@@H]1CN(C)S(=O)(=O)c1cn(C)cn1	nt	-1	-1	1	nt	nt	nt
Cc1ccc(-c2nc(NCc3ccco3)c3ccccc3n2)cc1	11	0	-1	nt	1	-1	nt
CC(=O)Nc1ccc(-c2cc(-c3ccc(NC(C)=O)cc3)nc(-c3ccc(NC(C)=O)cc3)n2)cc1	54*	nt	2	2	0	-9	0
O=C(C1=C[C@@H](c2ccc3c(c2)OCO3)C[C@@H](OCc2ccc(CO)cc2)O1)N1CCCCCCC1	nt	0	2	nt	nt	nt	nt
Cc1csc(Nc2nc(N)c(C(=O)Nc3cc(Cl)ccc3F)o2)n1	20*	0	-3	-4	0	-6	2
Nc1[nH]ncc1-c1ccc(F)cc1	-9	0	-4	0	-1	10	nt
CCOC(=O)c1cc(C#N)c(SCC(=O)Nc2ccc(C(C)=O)cc2)[nH]c1=O	-4	1.4*	-3	nt	-3	-14	nt
O=C(NC(=S)Nc1ccc2oc(=O)ccc2c1)c1cccc(Cl)c1	88*	-1	0	-5	0	-16	0
Cc1cc(NC(=O)CSc2nnc(Nc3ccccc3C)s2)no1	62*	0	-1	nt	0	-9	0
O=C(CSc1nc2ccccc2c(=O)n1-c1ccccc1)c1c[nH]c2ccccc12	29*	0	-7	nt	-1	-8	5
Cc1ccc(S(=O)(=O)N2CC[C@H]3[C@H](CO)Nc4ccc(Br)cc4[C@H]32)cc1	nt	0	1	4	nt	nt	nt
Cc1nnc(NC(=O)c2cccc(F)c2)s1	-6	nt	nt	8	-3	-8	nt
CC[C@@]12C(=O)N(c3ccccc3)C(=O)N1[C@H](c1ccc(OC)cc1)[C@@H]1C(=O)N(C(C)(C)C)C(=O)[C@@H]12	-8	0	-1	0	0	-14	nt
SMILES	dFosB act-1	FGF22 binding	SIRT5 inh	PglD DTNB	CDK5 p35 inh	PvdQ inh	dFosB act-2
C[C@@H]1CN([C@H](C)CO)C(=O)c2cc(C#CCN(C)C)cnc2O[C@H]1CN(C)C(=O)CN1CCOCC1	nt	0	1	0	nt	nt	nt
O=[N+]([O-])c1cc(Cc2ccccc2)cc(C=Nc2ccc(N3CCOCC3)cc2)c1O	-3	nt	nt	nt	0	-4	nt
O=C(N/N=C\c1cccc(Cl)c1)c1ccc(Cn2cc(Br)c([N+](=O)[O-])n2)o1	33*	nt	nt	nt	2	-4	-1
O=C(CN1C(=O)S/C(=C\C=C\c2ccccc2)C1=O)Nc1ccc(O)cc1	61*	nt	nt	0	2	2	8
Cc1cc(C)cc(NC(=O)Cn2nnc(C(=O)NCc3ccc4c(c3)OCO4)c2N)c1	77*	0	-2	2	-3	-8	2
Cc1ccc(S(=O)(=O)Nc2ccc3c(c2)CC(=O)N([C@H](C)CO)C[C@@H](C)[C@H](CN(C)Cc2ccc(-c4ccccc4)cc2)O3)cc1	28*	0	nt	2	0	-3	2
O=C(COC(=O)/C=C/c1cccc([N+](=O)[O-])c1)NCc1ccco1	-3	0	-2	nt	-2	-12	nt
COc1ccc(CSCC(=O)N/N=C/c2ccc(OCC(=O)N3CCCCC3)cc2)cc1	-3	0	-7	-2	0	-3	nt
COc1ccc(/C=C2\SC(=O)N(CCC(=O)Nc3ccc(S(=O)(=O)Nc4nccs4)cc3)C2=O)cc1	86*	nt	nt	nt	0	-12	3
CCOc1cc(C(=O)Nc2ccc3c4c(cccc24)C(=O)N3CC)cc(OCC)c1OCC	24*	nt	-2	-4	2	-4	5
C[C@H](CO)N1C[C@H](C)[C@H](CN(C)C(=O)c2ccncc2)OCCCC[C@H](C)Oc2ccc(NC(=O)c3ccccc3)cc2C1=O	nt	0	4	6	nt	nt	nt
COc1ccc(CCNC(=O)[C@H](CCSC)NC(=O)N2CCn3c2nc2ccccc23)cc1OC	-5	0	-4	-4	2	-10	nt
O=C(C[C@@H]1CC[C@H]2[C@@H](COC[C@H](O)CN2CCc2ccccc2)O1)NCc1ccc(Oc2ccccc2)cc1	nt	0	3	-2	nt	nt	nt
COc1cccc(NC(=O)N2CC3(C2)[C@H](c2ccccc2)[C@H](CO)N3C(=O)C2CCCC2)c1	nt	nt	-1	nt	nt	nt	nt
O=C(Nc1ccc2oc(-c3ccccc3)nc2c1)c1ccc2c(c1)OCCO2	42*	nt	nt	-5	-3	-11	3
O=C(NNC(=O)c1cccs1)c1cccnc1	-9	0	6	0	0	5	nt
O=C(O)c1ccc(COc2ccccc2/C=C2/NC(=O)N(c3cccc(Cl)c3)C2=O)cc1	28*	0	1	nt	0	1	4
